Measured values published in PubChem BioAssay (NCI).
The panel holds about 79,000 compounds, 15% with a hit somewhere; the sample as a whole holds those more often. Active and inactive are the calls of the source. No stated cut-off is given here; in the data, active means growth inhibition above about 70%; inactive means the rest.

Legend:
[1] = NCI Yeast Anticancer Drug Screen. Data for the rad52 strain (AID 147);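 further: 0% = growth of vehicle-treated control cultures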; settings: S. cerevisiae rad52 mutant growth inhibition, stronger effect = higher value
In short: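 The repair-mutant yeast strain was incubated with compounds, then growth was read and inhibition derived relative to vehicle.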

[2] = NCI Yeast Anticancer Drug Screen. Data for the wt1 strain (AID 149);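 further: 0% = growth of vehicle-treated wt1 cultures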; settings: S. cerevisiae wt1 strain (SPY 50644) growth inhibition, stronger effect = higher value
In short: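 Each compound is tested on wt1 yeast and the loss of growth versus vehicle gives the inhibition value.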

[3] = NCI Yeast Anticancer Drug Screen. Data for the rad50EPP+ strain (AID 151);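 further: 0% = growth of vehicle-treated control cultures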; settings: S. cerevisiae rad50 mutant strain, stronger effect = higher value
In short: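 Vehicle-normalised growth inhibition; rad50EPP+ yeast strain, altered in DNA damage repair, compound-treated.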

[4] = NCI Yeast Anticancer Drug Screen. Data for the mgt1 strain (AID 153); settings: S. cerevisiae mgt1 mutant growth inhibition, stronger effect = higher value
In short: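 Vehicle-normalized growth inhibition is determined in mgt1 yeast, a strain selected for a defined alteration in DNA repair or cell cycle control.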

[5] = NCI Yeast Anticancer Drug Screen. Data for the rad50 strain (AID 155);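 further: 0% = growth of vehicle-only cultures of the same strain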; settings: S. cerevisiae rad50 strain growth inhibition, stronger effect = higher value
In short: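 Vehicle-treated cultures provide the reference for the growth inhibition reported for compound-exposed, repair-deficient yeast.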

[6] = NCI Yeast Anticancer Drug Screen. Data for the mec2-1 strain (AID 157); settings: S. cerevisiae mec2-1 strain, stronger effect = higher value
In short: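 Mutant yeast (mec2-1) grown with compound; growth inhibition relative to vehicle control reported.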

[7] = NCI Yeast Anticancer Drug Screen. Data for the rad14 strain (AID 159);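 further: 0% = growth of vehicle-treated control cultures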; settings: S. cerevisiae rad14 strain growth inhibition, stronger effect = higher value
In short: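 Inhibition of growth is reported for a repair-deficient yeast mutant following compound treatment, calculated relative to cultures that received vehicle.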

[8] = NCI Yeast Anticancer Drug Screen. Data for the sgs1 mgt1 strain (AID 161);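 further: 0% = growth of cultures given vehicle only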; settings: S. cerevisiae sgs1 mgt1 strain, stronger effect = higher value
In short: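 Compounds are added to genetically altered yeast, and growth is compared with cultures given vehicle alone to give percent inhibition.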

[9] = NCI Yeast Anticancer Drug Screen. Data for the CLN2oe strain (AID 163);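 further: 0% = growth of vehicle-only control cultures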; settings: S. cerevisiae CLN2oe strain, stronger effect = higher value
In short: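 Compounds are applied to yeast harbouring a defined cell-cycle control change; reduced growth compared with vehicle-treated controls gives the value.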

[10] = NCI Yeast Anticancer Drug Screen. Data for the cln2 rad14 strain (AID 165);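 further: 0% = growth equal to vehicle treated cultures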; settings: S. cerevisiae cln2 rad14 strain, stronger effect = higher value
In short: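 Readout is yeast growth inhibition versus vehicle-treated controls, using a strain with cln2 and rad14 alterations exposed to compound.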

[11] = NCI Yeast Anticancer Drug Screen. Data for the bub3 strain (AID 167); settings: S. cerevisiae bub3 mutant strain, stronger effect = higher value
In short: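 Mutant yeast screening strain plus compound; vehicle-treated cultures serve as the 0% inhibition reference.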

[12] = NCI Yeast Anticancer Drug Screen. Data for the wt2 strain (AID 169); settings: S. cerevisiae wt2 strain growth inhibition, stronger effect = higher value
In short: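 Against vehicle-treated controls, the growth of yeast exposed to each compound was compared, and the inhibition was recorded.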

[13] = NCI Yeast Anticancer Drug Screen. Data for the mlh1 strain (AID 171);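 further: 0% = growth of vehicle-treated control cultures of the same strain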; settings: S. cerevisiae mlh1 strain growth inhibition, stronger effect = higher value
In short: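 Measured: yeast growth. Reference: vehicle-treated controls. Organism: strain with a defined alteration affecting DNA damage repair or cell cycle control, treated with compound.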

[14] = NCI Yeast Anticancer Drug Screen. Data for the sgs1 strain (AID 173);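 further: 0% = growth of vehicle-only control cultures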; settings: S. cerevisiae sgs1 mutant, stronger effect = higher value
In short: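 Each compound was added to cultures of the altered yeast strain. Growth was recorded, and inhibition was derived by comparison with vehicle controls.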

[15] = NCI Yeast Anticancer Drug Screen. Data for the mlh1 rad18 strain (AID 175); settings: S. cerevisiae mlh1 rad18 strain growth inhibition, stronger effect = higher value
In short: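 Genetically defined yeast (DNA repair-deficient) exposed to compounds; growth inhibition determined relative to vehicle.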

[16] = NCI Yeast Anticancer Drug Screen. Data for the rad18 strain (AID 177); settings: S. cerevisiae rad18 mutant growth inhibition, stronger effect = higher value
In short: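 Vehicle-treated cultures served as the baseline for scoring compound-induced growth inhibition in DNA-repair-mutant yeast.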

[17] = at 5.0 µM (retest, dose inferred, filed as 0.5)
[18] = at 50.0 µM (retest, dose inferred, filed as 5.0)

Measured: growth inhibition

Oc1cccc2cc(Cl)cnc12
inactive: [1]; at 1.2 µM -5% | [1]; at 3.7 µM 5% | [1]; at 11.0 µM 49% | [2]; at 1.2 µM -28% | [2]; at 3.7 µM -39% | [2]; at 11.0 µM 20% | [3]; at 1.2 µM -11% | [3]; at 3.7 µM -2% | [4]; at 1.2 µM -18% | [4]; at 3.7 µM -22% | [4]; at 11.0 µM 3% | [5]; at 1.2 µM -29% | [5]; at 3.7 µM -13% | [5]; [17] 37% | [5]; at 11.0 µM 37% | [5]; [18] 65% | [6]; at 1.2 µM -56% | [6]; at 3.7 µM -56% | [6]; [17] 38% | [6]; at 11.0 µM 6% | [6]; [18] 69% | [7]; at 1.2 µM -27% | [7]; at 3.7 µM -13% | [7]; at 11.0 µM 28% | [8]; [17] -13% | [9]; at 1.2 µM 5% | [9]; at 3.7 µM 8% | [9]; at 11.0 µM 45% | [10]; [17] 49% | [11]; at 1.2 µM -21% | [11]; at 3.7 µM -8% | [11]; [17] 55% | [11]; at 11.0 µM 20% | [12]; at 1.2 µM -31% | [12]; at 3.7 µM -26% | [12]; at 11.0 µM 1% | [13]; at 1.2 µM -22% | [13]; at 3.7 µM -42% | [13]; at 11.0 µM 3% | [14]; at 1.2 µM -47% | [14]; at 3.7 µM -43% | [14]; at 11.0 µM 46% | [15]; [17] 44% | [15]; [18] 50% | [16]; at 1.2 µM -11% | [16]; at 3.7 µM -4% | [16]; at 11.0 µM 60%
active: [1]; at 33.0 µM 96% | [1]; at 100.0 µM 97% | [2]; at 33.0 µM 96% | [2]; at 100.0 µM 98% | [3]; at 11.0 µM 94% | [3]; at 33.0 µM 98% | [3]; at 100.0 µM 97% | [4]; at 33.0 µM 97% | [4]; at 100.0 µM 98% | [5]; at 33.0 µM 96% | [5]; at 50.0 µM 90.7% | [5]; at 100.0 µM 97% | [6]; at 33.0 µM 97% | [6]; at 50.0 µM 92.8% | [6]; at 100.0 µM 98% | [7]; at 33.0 µM 97% | [7]; at 100.0 µM 98% | [8]; [18] 99% | [8]; at 50.0 µM 91.7% | [9]; at 33.0 µM 95% | [9]; at 100.0 µM 94% | [10]; [18] 98% | [10]; at 50.0 µM 88.7% | [11]; at 33.0 µM 96% | [11]; [18] 99% | [11]; at 50.0 µM 91.8% | [11]; at 100.0 µM 97% | [12]; at 33.0 µM 96% | [12]; at 100.0 µM 98% | [13]; at 33.0 µM 96% | [13]; at 100.0 µM 97% | [14]; at 33.0 µM 97% | [14]; at 100.0 µM 98% | [15]; at 50.0 µM 91.2% | [16]; at 33.0 µM 96% | [16]; at 100.0 µM 97%
